Screening data: PubChem BioAssay, several laboratories
Compounds with a hit are over-represented: about 32% of the library has one in this group of screens.
CYP2C19 act = human CYP2C19 activators, primary screen, biochemical, luminescence; Cytochrome P450 2C19 (Homo sapiens), P33261; recombinant CYP2C19, luciferin-H EGE luminescence; hits give high values; 0 = fully inhibited enzyme, 1 = untreated enzyme; 96,000 tested, under 10 active; activation factor at 5 µM;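 active = activation factor of at least 2 at 5 µM in the primary screen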;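 note: 0 = wells with 2.5 mM tranylcypromine and 1 = vehicle-only wells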
CYP2C9 inh = blockers of cytochrome P450 2C9 activity – biochemical, luminescence, ADME assay, primary screen; P11712; CYP2C9 Supersomes, luciferin-H conversion; inhibition, % at 5 µM; 20% of 96,000 active; AID 777, 2007;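 active = blocking of liver enzyme CYP2C9 beyond about 50% at 5 µM, limit read from the data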
Target sequence (P11712 whole entry, looked up): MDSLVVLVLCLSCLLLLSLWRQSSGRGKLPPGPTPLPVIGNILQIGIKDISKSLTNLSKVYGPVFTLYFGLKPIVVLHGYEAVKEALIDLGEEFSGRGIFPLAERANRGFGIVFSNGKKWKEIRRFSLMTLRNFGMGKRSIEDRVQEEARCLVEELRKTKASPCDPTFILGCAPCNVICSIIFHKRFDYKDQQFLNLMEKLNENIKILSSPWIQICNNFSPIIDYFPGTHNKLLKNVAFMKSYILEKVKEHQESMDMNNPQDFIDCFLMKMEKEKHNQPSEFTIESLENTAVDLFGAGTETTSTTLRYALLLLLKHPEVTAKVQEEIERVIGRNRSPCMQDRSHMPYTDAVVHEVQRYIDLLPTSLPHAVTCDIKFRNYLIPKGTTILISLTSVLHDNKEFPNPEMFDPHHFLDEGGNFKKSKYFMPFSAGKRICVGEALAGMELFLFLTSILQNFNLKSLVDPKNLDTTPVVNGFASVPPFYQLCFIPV
CYP2C9 activ = human CYP2C9 activators, primary screen, biochemical, luminescence. 1.4% of 96,000 active. activation factor at 5 µM. recombinant CYP2C9, luciferin-H conversion; hits give high values; factor 1 = untreated enzyme, 0 = blocked. Cytochrome P450 2C9 (Homo sapiens), P11712. AID 1024, 2008;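 active = activation factor of 2 or more for CYP2C9 at a 5 µM dose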;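 note: 0 = sulfaphenazole-blocked wells and 1 = vehicle-only wells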
CYP2C19 inh = blockers of cytochrome P450 2C19 activity – biochemical, luminescence, ADME assay, primary screen; 21% of 96,000 active; CYP2C19 Supersomes, luciferin-H EGE luminescence, 30 min; P33261; inhibition, % at 5 µM;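 active = CYP2C19 inhibition above a set limit at 5 µM in the primary screen, cut at about 50% in these data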;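 note: plate controls were negative control wells for no effect and 2.5 mM tranylcypromine positive control for full effect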
PostGolgi ctrl = growth inhibition of yeast control strain, primary screen, counter-screen for post-Golgi transport modulator project; efflux-deficient yeast background strain, growth absorbance A615, 16 h; inhibition, % at 10 µM; 5% of 98,000 active; AID 738, 2007
PostGolgi yeast = phenotypic screen on post-Golgi transport, primary screen; 0.9% of 98,000 active; post-Golgi transport phenotypic cell assay; inhibition, % at 10 µM;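 note: yeast cells grown in 1536-well plates; yeast grown about 18 h at 30C before absorbance read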
Numbers without * were called inactive. Cut-off read from the data, not from the text of the source, unless noted: active = inhibition above about 30%; inactive = the rest.

What do the screens show for `CCCn1nc2cc(C(=O)NCc3ccc(OC(F)(F)F)cc3)ccc2c1OCC`?
CYP2C19 act: 0.6; CYP2C9 inh: 63*; CYP2C9 activ: 0.4; CYP2C19 inh: 45; PostGolgi ctrl: 14; PostGolgi yeast: 10

What do the screens show for `CN(CCC(=O)Nc1ccc(Br)cc1)Cc1ccccc1`?
CYP2C19 act: 0.7; CYP2C9 inh: 35; CYP2C9 activ: 0.7; CYP2C19 inh: 26; PostGolgi ctrl: 9; PostGolgi yeast: 3

Results for Cc1cc(C(F)F)n2ncc(C(=O)NCCc3ccccc3Cl)c2n1 ?
CYP2C19 act: 0.3; CYP2C9 inh: 10; CYP2C9 activ: 0.9; CYP2C19 inh: 74*; PostGolgi ctrl: 8; PostGolgi yeast: 0

How did O=C1CC(c2ccccc2)n2nc(NC(=O)c3cccs3)nc2N1 (stereo not drawn) do in these assays?
CYP2C19 act: 1.1; CYP2C9 inh: 4; CYP2C9 activ: 1; CYP2C19 inh: -7; PostGolgi ctrl: 14; PostGolgi yeast: 21

Results for CN(C)S(=O)(=O)c1cccc(COC(=O)C2=COCCO2)c1 ?
CYP2C19 act: 0.5; CYP2C9 inh: 38; CYP2C9 activ: 0.6; CYP2C19 inh: 46; PostGolgi ctrl: -2; PostGolgi yeast: 22

How did CCOC(=O)Cn1c(=O)oc2cc(S(=O)(=O)Nc3cc(OCC)ccc3OCC)ccc21 do in these assays?
CYP2C19 act: 0.3; CYP2C9 inh: 74*; CYP2C9 activ: 0.3; CYP2C19 inh: 73*; PostGolgi ctrl: 22; PostGolgi yeast: -2

How did CCn1nnnc1SCC(=O)Nc1cccc(NC(C)=O)c1 do in these assays?
CYP2C19 act: 1.1; CYP2C9 inh: -7; CYP2C9 activ: 1.1; CYP2C19 inh: -6; PostGolgi ctrl: -1; PostGolgi yeast: 11

How did COc1cc2c(cc1OC)CN(CC(=O)Nc1ccc(C#N)cc1)CC2 do in these assays?
CYP2C19 act: 0.8; CYP2C9 inh: 24; CYP2C9 activ: 0.8; CYP2C19 inh: 23; PostGolgi ctrl: -1; PostGolgi yeast: 2

What do the screens show for `CCCn1c(SCC#N)nc2c(c1=O)C1(CCCC1)Cc1ccccc1-2`?
CYP2C19 act: 0.9; CYP2C9 inh: 34; CYP2C9 activ: 0.7; CYP2C19 inh: 9; PostGolgi ctrl: 29; PostGolgi yeast: -5

Results for CN1CCN(c2oc(COc3ccc(-c4ccccc4)cc3)nc2C#N)CC1 ?
CYP2C19 act: 0.4; CYP2C9 inh: 20; CYP2C9 activ: 0.8; CYP2C19 inh: 55*; PostGolgi ctrl: 17; PostGolgi yeast: 3

What do the screens show for `CC1C(=O)CC(c2ccccc2)NC1c1ccccc1` (stereo not drawn)?
CYP2C19 act: 0.2; CYP2C9 inh: 33; CYP2C9 activ: 0.7; CYP2C19 inh: 82*; PostGolgi ctrl: -1; PostGolgi yeast: -2

What do the screens show for `COc1ccccc1NC(=O)CCc1nc(-c2cccs2)no1`?
CYP2C19 act: 0.2; CYP2C9 inh: 24; CYP2C9 activ: 0.8; CYP2C19 inh: 85*; PostGolgi ctrl: 6; PostGolgi yeast: 3

How did O=C(CC(Sc1ccccc1)c1cccs1)c1ccco1 (stereo not drawn) do in these assays?
CYP2C19 act: 0; CYP2C9 inh: 95*; CYP2C9 activ: 0.1; CYP2C19 inh: 100*; PostGolgi ctrl: 15; PostGolgi yeast: 0

Results for O=C(c1cc2ccccc2o1)N1CCN(c2ccccc2Cl)CC1 ?
CYP2C19 act: 0.6; CYP2C9 inh: 44; CYP2C9 activ: 0.6; CYP2C19 inh: 44; PostGolgi ctrl: 40*; PostGolgi yeast: 1

What do the screens show for `O=C(Cc1ccccc1)N1CCN(C(=O)c2cccs2)CC1`?
CYP2C19 act: 0.2; CYP2C9 inh: 23; CYP2C9 activ: 0.8; CYP2C19 inh: 81*; PostGolgi ctrl: 7; PostGolgi yeast: 5

What do the screens show for `Cc1csc(NC(=O)c2sc3nc(-c4cccs4)ccc3c2N)n1`?
CYP2C19 act: 0.4; CYP2C9 inh: 81*; CYP2C9 activ: 0.2; CYP2C19 inh: 59*; PostGolgi ctrl: 22; PostGolgi yeast: 0

Results for C/C(CCc1ccc2c(c1)OCO2)=N\N=C1\NC(=O)CC(C(=O)Nc2ccc(Cl)cc2)S1 (stereo not drawn) ?
CYP2C19 act: 0.7; CYP2C9 inh: 75*; CYP2C9 activ: 0.2; CYP2C19 inh: 30; PostGolgi ctrl: 0; PostGolgi yeast: -5

What do the screens show for `C=COCCNC(=O)Nc1ccc(Cl)c(Cl)c1`?
PostGolgi ctrl: 10; PostGolgi yeast: -5

What do the screens show for `COc1cccc(C(C(=O)NC2CCCCC2)N(C(=O)Cc2cccs2)c2ccc(-n3cnnn3)c(OC)c2)c1` (stereo not drawn)?
CYP2C19 act: 0.3; CYP2C9 inh: 31; CYP2C9 activ: 0.7; CYP2C19 inh: 65*; PostGolgi ctrl: 10; PostGolgi yeast: -10

What do the screens show for `CCN1CCCC1CNC(=O)c1c(O)c2c([nH]c1=O)CCCC2` (stereo not drawn)?
CYP2C19 act: 1.1; CYP2C9 inh: -26; CYP2C9 activ: 1.3; CYP2C19 inh: -10; PostGolgi ctrl: 5; PostGolgi yeast: 5

What do the screens show for `O=c1[nH]c2cc3c(cc2cc1CN(CC1CCCO1)S(=O)(=O)c1ccc(Cl)cc1)OCCO3` (stereo not drawn)?
CYP2C19 act: 1.2; CYP2C9 inh: -22; CYP2C9 activ: 1.2; CYP2C19 inh: -17; PostGolgi ctrl: 3; PostGolgi yeast: -7

Results for COC(=O)C1=C(C)N=C2SC(C)C(=O)N2C1c1cccc(F)c1 (stereo not drawn) ?
CYP2C19 act: 1.1; CYP2C9 inh: 5; CYP2C9 activ: 1; CYP2C19 inh: -12; PostGolgi ctrl: -11; PostGolgi yeast: 4

How did CCOC(=O)C1=C(c2ccccc2)NC(SCC(=O)NC2CCCCC2)=C(C#N)C1c1ccco1 (stereo not drawn) do in these assays?
CYP2C19 act: 0.7; CYP2C9 inh: 61*; CYP2C9 activ: 0.4; CYP2C19 inh: 30; PostGolgi ctrl: 0; PostGolgi yeast: -7

What do the screens show for `CNc1sc(C(=O)c2cccs2)c(N)c1-c1nc2ccccc2s1`?
CYP2C19 act: 0.7; CYP2C9 inh: 67*; CYP2C9 activ: 0.3; CYP2C19 inh: 29; PostGolgi ctrl: 3; PostGolgi yeast: 4

How did Cc1ccc(CN2C(=O)CCC2C(=O)NCCCN2CCCC(C)C2)cc1 (stereo not drawn) do in these assays?
CYP2C19 act: 1; CYP2C9 inh: 0; CYP2C9 activ: 1; CYP2C19 inh: -3; PostGolgi ctrl: -1; PostGolgi yeast: 1

Results for Cc1c(C)n(C)c2ccc(C(=O)Nc3cccc4ccccc34)cc12 ?
CYP2C19 act: 0.8; CYP2C9 inh: -267; CYP2C9 activ: 3.7*; CYP2C19 inh: 16; PostGolgi ctrl: 13; PostGolgi yeast: -1

How did CSc1nnc(-c2cccc(C)c2)n1N do in these assays?
CYP2C19 act: 0.9; CYP2C9 inh: -17; CYP2C9 activ: 1.2; CYP2C19 inh: 9; PostGolgi ctrl: 12; PostGolgi yeast: -1
